27 molecules from PubChem BioAssay (NCI) can be followed below.

Compounds without any hit were thinned out: in the full panel of roughly 83,000, 20% have a hit.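 Cell lines were cultured in 96-well plates, exposed to a single compound concentration, and assessed for percent growth 48 hours later.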 The source made the active and inactive calls. Rule for the calls: active = growth percent below 10; inactive = the rest.

This experiment relates to HL-60(TB) leukemia. The experiment can be described thus: NCI-60 one-dose screen, 48 h (100 = growth as untreated, 0 = no growth, -100 = all killed). Conditions: 10 µM unless noted.
For `CCCCNc1ccc2c3c(cccc13)C(=O)N(c1cccc(-c3nn(-c4ccccc4)cc3-c3nc4ccccc4s3)c1)C2=O`, the growth was 106% (inactive).

`O=C(COc1ccc(NC(=O)Nc2ccc(Cl)c(Cl)c2)cc1)N=Nc1c(O)[nH]c2ccc(Br)cc12`: the growth was -27.2% (active).

As for `O=C1CCC(N2C(=O)c3cccc(NCCOCCOCCOCCC(=O)NCCCC(=O)NC(c4ccc5c(c4)OCO5)c4cc(Cl)c5cccnc5c4O)c3C2=O)C(=O)C1` (configuration not stated), the growth is -14.1% (active).

As for `C[C@H]1[C@@H](CC(=O)N[C@@H](Cc2coc3ccccc23)B(O)O)O[C@@H]2OC3(C)CC[C@H]4[C@H](C)CC[C@@H]1[C@@]24O3`, the growth is 11.2% (inactive).

Take `CN(C(=O)c1ccc(C(F)(F)F)cc1C(F)(F)F)c1sc2c(c1C#N)CCC(=O)C2`: the growth is 55.3% (inactive).

Regarding `COc1cc2c(c(OC)c1OC)C(=O)CC(c1cccc(NC(=O)c3cccc(NC(=O)[C@H](C)NC(=O)OC(C)(C)C)c3)c1)O2` (some centres not stated), the growth was 71.2% (inactive).

For `CC(=O)Nc1ccc(-c2cn(-c3cccc(C(=O)Nc4cccc(OC(F)(F)F)c4)c3)nn2)cn1`, the growth is 95.1% (inactive).

Regarding `Cn1cc(-c2nc(N)nnc2-c2c[nH]c3ccccc23)c2cc(Br)cnc21`, the growth is 4.17% (active).

Consider `Cc1ccccc1[C@H]1C(C(=O)c2ccc(Cl)cc2)C2(N[C@@H]1c1ccccc1)C(=O)Nc1ccc(Br)cc12` (some centres not stated), for which the growth is -1.57% (active).

On to `CC(=O)Nc1ccc(-c2cn(-c3cccc(C(=O)Nc4ccc(Cl)c(C(F)(F)F)c4)c3)nn2)cn1`, for which the growth was 35% (inactive).

`CCOc1ccccc1[C@H]1C(C(=O)c2ccc(Cl)cc2)C2(N[C@@H]1c1ccccc1)C(=O)Nc1ccc(Br)cc12` (some centres not stated): the growth was -18.4% (active).

As to `COc1cc(/C=N/NC(=O)c2ccc3nc(-c4ccc(Cl)cc4)[nH]c3c2)cc(OC)c1OC`, the growth is 32.1% (inactive).

Consider `COc1ccc(NC(=O)CSc2nnc(-c3ccc(-c4nc5ccccc5[nH]4)cc3)o2)cc1`, for which the growth was 43.5% (inactive).

In the case of `C[C@@H]1CN(c2ccc3ncc(C#Cc4cncc(C(=O)Nc5ccc(CN6CCN(C)CC6)c(C(F)(F)F)c5)c4)n3n2)C[C@@H](C)O1`, the growth is -53.6% (active).

Consider `CN1C(=O)C(O)(CC(=O)c2cc3ccccc3oc2=O)c2ccccc21` (configuration not stated), for which the growth was 84.4% (inactive).

With `COc1cc(CNC(=O)/C=C/c2ccc3c(c2)OCO3)ccc1OCc1cn(-c2cccc(C(F)(F)F)c2)nn1`, the growth was 69.7% (inactive).

Turning to `Brc1ccc(N/N=C/c2c[nH]c3ccc(Br)cc23)nc1`, the growth is -17.2% (active).

For the molecule `Cc1ccc(S(=O)(=O)c2nc(S(=O)(=O)c3ccc(C)cc3)c(N3CCN(C)CC3)s2)cc1`, the growth is 17.8% (inactive).

For the molecule `O=C(N/N=C/c1ccc(Br)o1)c1[nH]c2ccc(Br)cc2c1-c1ccccc1`, the growth is -48.7% (active).

As to `CCOC(=O)C1=C(N)N(c2ccccc2)C2=C(C(=O)CC(C)(C)C2)C1c1ccc(Cl)cc1` (configuration not stated), the growth was 6.03% (active).

On to `O=C(Nc1ccc(Cl)c([N+](=O)[O-])c1)Nc1ccc(Cl)c([N+](=O)[O-])c1`, for which the growth is 2.93% (active).

`Cc1ccc(C(=O)N/C(=C2/OCCN2C)[P+](c2ccccc2)(c2ccccc2)c2ccccc2)cc1`: the growth is 38.8% (inactive).

As for `CC[C@]12C=CCN3CC[C@]4(C(=C(C(=O)OC)C1)Nc1cc(OC)c([C@@H]5[C@H]6O[C@H]6[C@@]6(CC)CC(C(=O)OC)=C7Nc8cc(OC)ccc8[C@@]78CCN5[C@@H]68)cc14)[C@@H]32`, the growth is 25% (inactive).

`O=Cc1cncc(-c2ccc3ncnc(N4CCc5cc(F)c(Cl)cc54)c3c2)c1`: the growth was 44.3% (inactive).

On to `Cc1ccc(C(=O)Nc2cc(-c3ccccc3)cc(C(F)(F)F)c2)cc1C#Cc1cnc2cccnn12`, for which the growth was 38.1% (inactive).

On to `COc1ccc(-c2cc(C(=O)NCc3ccccc3)nn2-c2ccc(S(C)(=O)=O)cc2)cc1OC`, for which the growth was 97% (inactive).

Turning to `CN1CCc2c(sc3ncnc(N/N=C/c4cccc(Cl)c4Cl)c23)C1`, the growth is -50.9% (active).
